Source: PubChem BioAssay AID1851 (National Center for Advancing Translational Sciences (NCATS), 2009)
About 4,000 (25%) of roughly 16,000 compounds were called active. Another 26% or so got no clear call; they are omitted. Only a sample is shown. A number with no mark means an inactive call. Calls come from the whole dose curve; as a rule, active = well fitted curve in the direction sought with a large enough effect; inconclusive = small, poorly fitted or top-dose-only effect, or effect the other way; inactive = no such curve, though single readings can be large or run the other way.

What follows are compounds tested against Cytochrome P450 2C9 (Homo sapiens) (UniProt P11712) (assay: Cytochrome panel assay with activity outcomes). Details: recombinant CYP, pro-luciferin dealkylation, luminescence, p450-cyp2c9; series mostly up to 57.1 µM.
Chain of Cytochrome P450 2C9 (Homo sapiens) (P11712 whole entry, looked up): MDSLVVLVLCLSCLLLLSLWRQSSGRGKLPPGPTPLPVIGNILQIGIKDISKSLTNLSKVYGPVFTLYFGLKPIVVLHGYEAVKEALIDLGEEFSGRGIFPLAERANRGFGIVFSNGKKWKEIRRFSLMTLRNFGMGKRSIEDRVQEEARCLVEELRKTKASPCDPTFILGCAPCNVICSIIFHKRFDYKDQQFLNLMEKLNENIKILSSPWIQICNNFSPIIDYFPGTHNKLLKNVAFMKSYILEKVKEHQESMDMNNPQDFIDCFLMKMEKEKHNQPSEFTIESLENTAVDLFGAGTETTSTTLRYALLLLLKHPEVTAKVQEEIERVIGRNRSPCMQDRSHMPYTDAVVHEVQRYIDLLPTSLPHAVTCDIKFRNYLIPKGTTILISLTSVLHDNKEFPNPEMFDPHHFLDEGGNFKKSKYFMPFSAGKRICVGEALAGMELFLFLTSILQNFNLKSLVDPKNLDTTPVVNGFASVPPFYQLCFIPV
% is set by controls: 0 for no effect and ±100 for the full control effect.

SMILES	AC50	activity, negative = inhibition
CC(=O)NCCNc1ccnc(-c2ccccc2C)n1		7.25% [at 2.29 µM]
CC(=O)NS(=O)(=O)c1ccc(NC(=S)NC(=O)C(C)(C)C)cc1	inactive	
COCCn1c(=O)c(CCc2ccccc2)nc2cnc(Oc3ccc(OC)cc3)nc21	10 µM (active)	
Cn1c(=O)c2[nH]c(CCCCc3nc4ccccc4[nH]3)nc2n(C)c1=O		2.16% [at 11.4 µM]
COc1ccccc1-c1nc(NCc2cnc(C)cn2)c2ccccc2n1		16.4% [at 2.29 µM]
CC(C)CC(=O)N1CCN(Cc2cccc(F)c2)CC1	0.0251 µM (active)	
CS(=O)(=O)N1CCCC(C(=O)N2CCc3ccccc3C2)C1 (centres undefined)	inactive	
COC(=O)[C@@]1(Cc2ccc(F)cc2)[C@H]2c3cc(C(=O)N4CCCC4)n(Cc4ccc(C)c(F)c4F)c3C[C@H]2CN1C(=O)c1ccccc1	10 µM (active)	
Fc1ccc(Nc2ccnc(-c3ccccc3C(F)(F)F)n2)cc1		-26.8% [at 2.29 µM]
COc1ccc([C@@H](Nc2ccccn2)c2cc(C(C)(C)C)cc(C(C)(C)C)c2O)cc1	2.51 µM (active)	
COc1ccc(COc2ccsc2C(=O)Nc2ccc(Cl)c(Cl)c2)cc1	2.82 µM (active)	
Cc1nc(S(=O)(=O)N2CCOCC2)c(C#N)c(C)c1Cl	inactive	
O=C(Nc1cccc2ncccc12)c1cccc(F)c1	inactive	
CC[N+](CC)(CC(=O)Nc1c(C)cccc1C)Cc1ccccc1		-17.2% [at 25.6 µM]
CC(=O)N1CCN(c2nc(C)nc3sc4c(c23)CCC(C)C4)CC1 (centres undefined)	14.1 µM (active)	
C[C@@H]1/C=C\CC(=O)OC[C@H]2O[C@@H](C=C[C@@H]2O)[C@H](C)/C=C\CC(=O)OC[C@H]2O[C@H]1C=C[C@@H]2O		-9.33% [at 11.4 µM]
CC(=O)OC[C@@H]1O[C@@H](O/N=C2/C[C@@H](O)[C@@H](O)[C@@H]3[C@@H]4C(=O)N(c5cccc(Oc6ccccc6)c5)C(=O)[C@H]4CC[C@@H]23)[C@H](OC(C)=O)[C@H](OC(C)=O)[C@@H]1OC(C)=O		20.1% [at 11.4 µM]
O=C(Nc1ccccc1)c1cc([N+](=O)[O-])ccc1Cl	6.31 µM (active)	
COc1ccc(C(=O)N2CC3(CC(c4ccc(Cl)cc4)=NO3)C[C@H]2C(=O)NCC(N)=O)cc1 (some centres undefined)	inactive	
C=C1c2cccc(O)c2C(O)=C2C(=O)[C@@]3(O)C(O)=C(C(N)=O)C(=O)[C@@H](N(C)C)[C@@H]3[C@@H](O)[C@H]12	inactive	
C[C@@]1(C(=O)O)NCCc2cc(O)c(O)cc21	inactive	

SMILES	AC50	activity, negative = inhibition
Cc1ccc2nc(SCC(=O)c3ccc4c(c3)OCO4)[nH]c2c1	5.01 µM (active)	
Cc1cc(F)ccc1S(=O)(=O)Nc1ccccc1C(=O)Nc1ccccc1N1CCOCC1	0.447 µM (active)	
CCN(CCCc1ccccc1)CCCc1ccccc1	inactive	
O=C(c1ccccc1)N1CCSC1=S	inactive	
CCNc1ncc2nc(C)c(=O)n(Cc3cccs3)c2n1	inactive	
COC(=O)[C@@H]1[C@@H]2C[C@H]3c4[nH]c5cc(OC)ccc5c4CCN3C[C@@H]2C[C@H](OC(=O)c2cc(OC)c(OC)c(OC)c2)[C@H]1OC	inactive	
CCN(Cc1ccccc1)Cc1cccc([N+](=O)[O-])c1	10 µM (active)	
Nc1nc2c(ncn2[C@@H]2C=C[C@@H](CO)C2)c(=O)[nH]1		3.99% [at 11.4 µM]
C/C(CCN1CCc2nc(-c3ccccc3)c(-c3ccccc3)cc2C1)=N\O[C@@H](C)c1cn([C@H](CO)Cc2ccccc2)nn1		-23.3% [at 11.4 µM]
O=C1[C@@H]2[C@H]3[C@H](O)[C@H](O)C/C(=N/OCc4ccccc4)[C@H]3CC[C@H]2C(=O)N1c1ccc(F)cc1F		12.6% [at 11.4 µM]
Cc1noc(NS(=O)(=O)c2ccc(N/C=C/C(=O)c3ccc4c(c3)OCO4)cc2)c1C	12.6 µM (active)	
O=C(NC(Cc1ccccc1)C(=O)O)/C(=C\c1ccco1)NC(=O)c1ccc(Br)cc1 (centres undefined)	15.8 µM (active)	
Cc1noc(C)c1-c1nc(Nc2ccncc2)c2ccccc2n1		-10.8% [at 2.29 µM]
O=C(Nc1nccs1)C1Cc2ccccc2CN1S(=O)(=O)c1ccc(F)cc1 (centres undefined)	12.6 µM (active)	
Cc1cnc(CNc2ncncc2-c2c(C)noc2C)cn1		17.1% [at 2.29 µM]
CC(=O)N(/N=C1\Sc2ccccc2C1=O)c1ccccc1C	14.1 µM (active)	
Cc1ccc2nc(N/N=C/c3ccccc3C#N)nc(-c3ccccc3)c2c1	7.08 µM (active)	
COc1cccc(Nc2ncc3ncc(=O)n(C)c3n2)c1	inactive	
c1cncc(-c2ccc3ncnc(NCCN4CCOCC4)c3c2)c1		23.6% [at 2.29 µM]
OC[C@@H]1O[C@@H](n2cnc3c(NC4CCCC4)ncnc32)[C@H](O)[C@H]1O	inactive	
CCNc1ncc2nc(-c3ccc(F)cc3)c(=O)n(CCOC)c2n1	inactive	

SMILES	AC50	activity, negative = inhibition
O=C(Nc1ccccc1)/C(=C\c1ccc2c(c1)OCO2)NC(=O)c1ccco1	10 µM (active)	
O=C(Nc1nc(-c2ccccc2)cs1)c1cccc([N+](=O)[O-])c1	7.08 µM (active)	
O=C(Nc1ccccc1)N[C@H]1C[C@H](C(=O)O)Nc2cc(Cl)cc(Cl)c21	inactive	
COc1ccccc1C(=O)O/N=C1/CCCc2c1ccc(OC)c2[N+](=O)[O-]	12.6 µM (active)	
CCOC(=O)Cc1csc(NC(=O)c2sc3nc4ccc(CC)cc4cc3c2N)n1	0.447 µM (active)	
Cc1noc(C)c1-c1ccc2ncnc(NCCN3CCOCC3)c2c1		-1.53% [at 2.29 µM]
O=C(CSc1ccc(C(F)(F)F)cc1[N+](=O)[O-])Nc1ccccc1	inactive	
CCC/C=C(\CCC)C(NC(=O)Cc1ccccc1)c1ccc(C(=O)OC)cc1 (centres undefined)	10 µM (active)	
CCC(C)(C)NC(=O)c1ccc2c(c1)N(CC(=O)OC)C(=O)C(C)(C)O2	28.2 µM (active)	
CCCCC(C=O)NC(=O)C(CC(C)C)NC(=O)OCc1ccccc1 (centres undefined)	inactive	
CC(CC(=O)Nc1ccc(Cl)c([N+](=O)[O-])c1)c1ccccc1 (centres undefined)	14.1 µM (active)	
C=CCSc1ccsc1C(=O)O	inactive	
Cc1ccc(/C=N/NC(=O)Cn2nccc2C)o1	inactive	
O=C(CCCCCn1c(=O)[nH]c2ccsc2c1=O)NCc1ccc2c(c1)OCO2	4.47 µM (active)	
COC(=O)[C@@H]1O[C@@H](c2c(OC)c(OC)c(C)c(OC)c2OC)[C@H](C)[C@@H](O)[C@@H]1C		14.6% [at 11.4 µM]
O=C(N/N=C/c1ccc([N+](=O)[O-])o1)c1cc(-c2ccncc2)nc2ccccc12	0.891 µM (active)	
COc1ccc2[nH]cc(CCNc3ncnc4ccc(-c5ccc(C(=O)N(C)C)cc5)cc34)c2c1	0.251 µM (active)	
Cc1nnc(SCC2=C(C(=O)O)N3C(=O)[C@@H](NC(=O)Cn4cnnn4)[C@@H]3SC2)s1	inactive	
O=C(Nc1ccccc1[N+](=O)[O-])C1C(c2ccccc2)=C1c1ccccc1	6.31 µM (active)	
COc1ccc(CCC(C)NC2C3CC4CC(C3)CC2C4)cc1 (centres undefined)	inactive	
Cc1ccccc1-n1nc2c(c1NC(=O)c1c(-c3ccccc3Cl)noc1C)CSC2	1.41 µM (active)	

SMILES	AC50	activity, negative = inhibition
CCc1cccc(CC)c1NC(=O)CN(CC(=O)O)CC(=O)O	inactive	
Nc1c2c(nc3ccccc13)CCCC2	inactive	
CC(C)CN1CC[C@@]2(CCCN(S(=O)(=O)c3ccccc3)C2)C1	inactive	
O=[N+]([O-])c1ccc2c(c1)S(=O)c1ccccc1-2 (centres undefined)		-1.14% [at 11.4 µM]
O=C1C2=CC[C@@H]3C(=O)N(c4ccc(F)cc4F)C(=O)[C@H]3[C@H]2[C@H](O)[C@H]2O[C@H]12		4.69% [at 11.4 µM]
COc1ccc2c(=O)c(-c3ccccc3C)c(C)oc2c1	17.8 µM (active)	
O=C(CCCc1ccccn1)c1ccccc1		-17.1% [at 11.4 µM]
O=C(O)c1ccc(SSc2ccc(C(=O)O)cn2)nc1	1.58 µM (active)	
CN(C)Cc1ccccc1-c1cc(NCc2cccs2)ncn1		12.8% [at 2.29 µM]
COc1ccc2[nH]cc(CCNc3cc(-c4ccc(C(=O)N(C)C)cc4)ncn3)c2c1		8.96% [at 2.29 µM]
Cc1ccc(C)c(-n2c(Cc3cc(=O)[nH]c(=O)[nH]3)nnc2SCC(=O)NCC2CCCO2)c1 (centres undefined)	inactive	
CN(C)c1ncc2nc(-c3cccs3)c(=O)n(Cc3cccs3)c2n1	inactive	
Fc1ccc(-c2ccnc3nc(N4CCOCC4)nn23)cc1	inactive	
COc1ccc(CO/N=C/c2c(C)[nH]c(=O)[nH]c2=O)cc1	inactive	
NC(=O)C1(N2CCCCC2)CCN(C(=S)Nc2ccc(Cl)cc2)CC1	inactive	
COc1cccc(C(=O)Nc2nc3c(s2)CN(C)CC3)c1	inactive	
O=C(Nc1ccccc1C(=O)NCCc1ccccc1)c1ccco1	2.82 µM (active)	
O=C1N(c2ccccc2)c2ccccc2C1(Cc1ccncc1)Cc1ccncc1	7.94 µM (active)	
Cc1cc(C)n(C(=O)c2cc3c(s2)CCCC3)n1	11.2 µM (active)	
COc1cccc(Cn2c(NCc3cccnc3)nc3c2c(=O)n(C)c(=O)n3C)c1	6.31 µM (active)	
NCCSSCCN	inactive	
